The full ranking holds about 39,000 sequences; the median of “fluorescence intensity (a.u.)” is about 4,300, and the highest 2% start at about 39,000. The entries come from a sample that favours the highest values as a whole.

In this test the target is T1, OsSMF1 (Oryza sativa, UniProt Q6ZLB0 1-436).
T1 sequence: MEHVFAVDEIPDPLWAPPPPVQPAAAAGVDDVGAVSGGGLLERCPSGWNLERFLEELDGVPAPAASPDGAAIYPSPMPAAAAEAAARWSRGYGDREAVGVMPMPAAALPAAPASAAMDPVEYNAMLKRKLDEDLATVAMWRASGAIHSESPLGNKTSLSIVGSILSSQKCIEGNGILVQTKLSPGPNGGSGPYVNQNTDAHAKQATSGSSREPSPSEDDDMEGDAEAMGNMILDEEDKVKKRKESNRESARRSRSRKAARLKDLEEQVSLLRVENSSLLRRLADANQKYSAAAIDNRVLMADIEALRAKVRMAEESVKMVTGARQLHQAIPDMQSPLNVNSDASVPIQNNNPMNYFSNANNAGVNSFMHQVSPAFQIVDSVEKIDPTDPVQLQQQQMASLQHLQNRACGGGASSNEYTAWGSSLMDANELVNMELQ
In words: protein-binding microarray (RPBM); PBS, 2% BSA, 51.3 ng/ul salmon testes DNA, 50 uM zinc acetate, 200 nM TF, 25 C, 1 h; high values mean tight binding. The following applies: protein: recombinant; tags: N-terminal polyhistidine and DsRed monomer fusion (pET32a); chain copies: 2; label: CyDye5-dUTP incorporated in the synthesized complementary strand; 3' TTTTT single-stranded linker to array surface; dsDNA, one strand shown. In a few lines: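 Polyhistidine-tagged DsRed fusions of transcription factors, joined at the N-terminus, were expressed in E. coli BL21-CodonPlus and isolated on Ni–NTA. They were incubated at 200 nM for 1 h at 25 °C on a custom Agilent array, double-stranded and BSA-blocked, in PBS with 2% BSA, salmon testes DNA and 50 µM zinc acetate. The binding signal is per-feature fluorescence intensity (arbitrary units) read on an Axon 4000B scanner after washing.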
As for “TCGATCGACATGGTGAATTGGCGATCGGGTTGGCTCGGCTCGGAGTCACCTAGTGCAG”, the binding signal is 3170 fluorescence intensity (a.u.).
The result for “CATGGTGCGGGCCAGCTCAGCTGTGCACGTGGCATGCCACCGGAGTCACCTAGTGCAG” reads 17200 fluorescence intensity (a.u.).
The result for “GAAACCCGGCCACATCACTCCTTCCCTATGCTCCAGTGAGCGGAGTCACCTAGTGCAG” reads 8040 fluorescence intensity (a.u.).
As for “CAATCCGTTGATCGGGGTCGTAGTCCATCGACAGAAATTACGGAGTCACCTAGTGCAG”, the binding signal is 41800 fluorescence intensity (a.u.).
As to “TGGATCCGGCCCTGCATGTCCGTCCTCGCCGGTGGGCGCTCGGAGTCACCTAGTGCAG”, the binding signal is 41400 fluorescence intensity (a.u.).
The result for “AGAAAAGGAGGAAAAGAATTTCCCTGGGATTTAAAATATTCGGAGTCACCTAGTGCAG” reads 26300 fluorescence intensity (a.u.); that for “CGTAACGCGATCGAGAACCGACTCAGCCGAGACTCATCGTCGGAGTCACCTAGTGCAG”, 3710 fluorescence intensity (a.u.); that for “CTAGCTACTTCTATCCTCCACCTCCTAAATGATCGATTTGCGGAGTCACCTAGTGCAG”, 3740 fluorescence intensity (a.u.).
As to “TGAGCTGCTTTTACACGTTGCTTTATTGACACTTGTTCACCGGAGTCACCTAGTGCAG”, the binding signal is 45500 fluorescence intensity (a.u.).
The figure for “TTGCAGTGCCACCTCACCGCCACGTAGGATGATGACTAAGCGGAGTCACCTAGTGCAG” is 25800 fluorescence intensity (a.u.); for “GCAGTATATGTGTGTGTGCTTTCTTTTGGGATAGAGTCTGCGGAGTCACCTAGTGCAG” it is 3460 fluorescence intensity (a.u.); for “ATTAACAATTCAATGGTTCTTGATGTGTTCTACTTAACCTCGGAGTCACCTAGTGCAG” it is 3260 fluorescence intensity (a.u.).
The result for “CCATTCATGCCCGTGATATCCTGGCTCCACGAGCTCTGCTCGGAGTCACCTAGTGCAG” reads 59000 fluorescence intensity (a.u.); that for “CCTCGTCGCCGCGTCACGGCGTCAGCTCGCCGCTCTAGGGCGGAGTCACCTAGTGCAG”, 4820 fluorescence intensity (a.u.).
As for “TTTCGCAATTATATTGATGCAGAAATCAGCAGCTCACAATCGGAGTCACCTAGTGCAG”, the binding signal is 20700 fluorescence intensity (a.u.).
As for “GGAAGCGCCAGCCAGCGCTCGCCGTTGTCACCTGTCACACCGGAGTCACCTAGTGCAG”, the binding signal is 3480 fluorescence intensity (a.u.).
As for “GAGCTCCACCTCCTCGCGTGCCCACGCCATCCATGGCTTCCGGAGTCACCTAGTGCAG”, the binding signal is 4500 fluorescence intensity (a.u.).
The figure for “CACCCGCCGCTGCTCTGCCTACTCGCCGGCCACCTCCTCACGGAGTCACCTAGTGCAG” is 3720 fluorescence intensity (a.u.).
Consider “GCGGAGGAGGCAAGGAGATCAGGCGGCAGAGGAAAGGGGCCGGAGTCACCTAGTGCAG”, for which the binding signal is 3280 fluorescence intensity (a.u.).
The result for “ACATTGACTCAGCCACCACGTCACCTAAAATCGGGAACAGCGGAGTCACCTAGTGCAG” reads 13000 fluorescence intensity (a.u.); that for “CGGGTAGGCGAACACGTCGCTGACGCCGCACCGCTCCAGCCGGAGTCACCTAGTGCAG”, 6760 fluorescence intensity (a.u.).
Consider “TCCCGTCTCGTCCGTCGTCTCCTCCGCTCCTTGCGCCAAGCGGAGTCACCTAGTGCAG”, for which the binding signal was 3200 fluorescence intensity (a.u.).
The result for “CATTCTTAATGTAAAATATGAATGTAAATGAAATGTATGCCGGAGTCACCTAGTGCAG” reads 3840 fluorescence intensity (a.u.); that for “AGAGGGTGGAGGAGCTGACTAGATTGCACTAGGTCTCGATCGGAGTCACCTAGTGCAG”, 42000 fluorescence intensity (a.u.); that for “GGAGAGGGAGCGGGAGAGGGAGGATTGGAGGATGTGGGGACGGAGTCACCTAGTGCAG”, 15400 fluorescence intensity (a.u.).
The figure for “GTGGTACACGCATGCTGACTAATTAAGACCGACAGAATCCCGGAGTCACCTAGTGCAG” is 3390 fluorescence intensity (a.u.); for “GATGTCTTTAAAGAGGATTATATGAAATTTGAGATGAAATCGGAGTCACCTAGTGCAG” it is 3610 fluorescence intensity (a.u.).
“ATGCATGACAGCACACCACACATTGACACCACTGAGGCAGCGGAGTCACCTAGTGCAG”: the binding signal is 3260 fluorescence intensity (a.u.).
As to “GGGCCCCACAACCACCCCATAAATAAAGCAACACAACAACCGGAGTCACCTAGTGCAG”, the binding signal is 53000 fluorescence intensity (a.u.).
The figure for “ACCTTGTACTTTTGTCTACATATGTGTCATTCTATCTTGGCGGAGTCACCTAGTGCAG” is 5120 fluorescence intensity (a.u.).
The figure for “ACATGGGGAAAACCAGGGACTAAAACTGTAATCAAACAGTCGGAGTCACCTAGTGCAG” is 29500 fluorescence intensity (a.u.).
The result for “AAAATAATTAAAATAGTACGAGTAGATTCACACAAGATCTCGGAGTCACCTAGTGCAG” reads 39900 fluorescence intensity (a.u.); that for “TTTACTGTAGCACCACATTGTCAAATTATGACGTAATTAGCGGAGTCACCTAGTGCAG”, 5440 fluorescence intensity (a.u.); that for “TGCTTCTGATACTCACGTATATTTCATACACACGTGAATGCGGAGTCACCTAGTGCAG”, 3210 fluorescence intensity (a.u.).
For the sequence “TCTTTCTGCACTTTCTCTGAACGTGGATAAGACATAACCGCGGAGTCACCTAGTGCAG”, the binding signal was 8130 fluorescence intensity (a.u.).
The figure for “CCACGGGTTCTTCCTCGATGCCTTCTCCGGCGCCGTCCGGCGGAGTCACCTAGTGCAG” is 45300 fluorescence intensity (a.u.); for “ATTGATGTGAAGAACAAATAGTCAATATTATTCTGTATATCGGAGTCACCTAGTGCAG” it is 16900 fluorescence intensity (a.u.).
The figure for “ATTGAAAAGTTTGGTTCAAATTAAAATTTTAGTAACAAAACGGAGTCACCTAGTGCAG” is 24300 fluorescence intensity (a.u.); for “CGTGTTCGATTCCGCTGCTATCCACGTCGCTACGCGCCACCGGAGTCACCTAGTGCAG” it is 7020 fluorescence intensity (a.u.); for “ACAGTACTTGGCTGTAGCGGGCATCTTGTCCTGGCATGTGCGGAGTCACCTAGTGCAG” it is 3600 fluorescence intensity (a.u.).
For “TCTCTTCCCCTCTCCGCGCCGCCCTCCGCCCCGCCCGCGGCGGAGTCACCTAGTGCAG”, the binding signal is 3270 fluorescence intensity (a.u.).
The figure for “TCGATTCCAGCTGTGGCACCCATAGAGAAATGAGCCCGTCCGGAGTCACCTAGTGCAG” is 56300 fluorescence intensity (a.u.); for “ATTTAATAAAACTTATTTGGTGTTGTAAATGTTGCTAAATCGGAGTCACCTAGTGCAG” it is 26700 fluorescence intensity (a.u.).
